# Experimental data: PubChem BioAssay AID588402 (Sanford-Burnham Center for Chemical Genomics, 2011)
# In all, about 1,600 compounds went through this assay and about 1,100 (69%) were called active. The set was probably picked from earlier hits. A selection follows. Values without a mark were called inactive. No stated cut-off is given here; in the data, active means inhibition above about 50%; inactive means the rest.
# Target: Phospholipase A2 (Homo sapiens) (UniProt P04054)
# Test: human phospholipase A2 activity blockers – biochemical, single concentration, uHTS hits, counter-screen for ATG4B inhibitor project (AID 588402)
# Settings: purified PLA2, NBD-C6-HPC fluorescence, 45 min; at 8.33 µM; hits give high values
# Chain of Phospholipase A2 (Homo sapiens) (P04054 whole entry, looked up): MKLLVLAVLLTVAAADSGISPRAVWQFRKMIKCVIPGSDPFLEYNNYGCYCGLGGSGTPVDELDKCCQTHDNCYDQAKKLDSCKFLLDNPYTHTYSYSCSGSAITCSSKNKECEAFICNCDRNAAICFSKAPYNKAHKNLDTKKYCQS
row,Compound,inhibition
1,CCc1ccccc1NC(=O)/C(=C/c1ccccc1)c1ccccc1,61.7% (active)
2,FC(F)(F)c1cccc(NC(=S)Nc2cccc(Cl)c2)c1,70.8% (active)
3,CCc1cccc(C)c1N1C(=O)CN(Cc2ccccc2)C1=S,92.4% (active)
4,COc1ccc(NC(=O)COc2ccc(C(=O)c3ccc(F)cc3)cc2)cc1S(N)(=O)=O,-4.37%
5,CCOC(=O)c1c(C)[nH]c2c1-c1ccccc1C(=O)C2=O,-20.8%
6,Cc1ccc(Nc2cc(=O)n(C3CCCCC3)c(=O)[nH]2)cc1C,2.78%
7,COc1cnc(-c2ccccn2)nc1Oc1ccc(C(C)(C)C)cc1,67.2% (active)
8,Cc1c(Cl)c([N+](=O)[O-])nn1CCCC(=O)Nc1cc(Cl)ccc1Cl,69.4% (active)
9,Oc1c(Cl)cc(Cl)c(Cl)c1Cc1c(O)c(Cl)cc(Cl)c1Cl,82.7% (active)
10,COc1ccc(/C=C2/CCCc3ccccc3C2=O)cc1,53.3% (active)
11,Cc1nc(SCC(=O)N2CCc3ccccc3C2)c2c(C)c(C)sc2n1,76.5% (active)
12,Clc1ccccc1CSc1nnc(-c2ccco2)c(-c2ccco2)n1,34.9%
13,CC(C)c1ccc2c(c1)c(SC(C)(C)C)c(CC(C)(C)C(=O)O)n2Cc1ccc(Cl)cc1,57.7% (active)
14,COc1cccc(NC(=O)NCc2ccc(F)cc2)c1,52.3% (active)
15,COc1cccc(CNc2nc(C(F)(F)F)nc3ccccc23)c1,63.6% (active)
16,Fc1cccc(Cl)c1CSc1ccc(-c2ccco2)nn1,49.5%
17,CC(C)(C)C1CCc2c(sc3nc(SCC(N)=O)nc(N)c23)C1 (stereo unspecified),47.6%
18,CC(=O)c1c(C)n(-c2ccc(N(C)C)cc2)c2ccc(OCC(N)=O)cc12,82.6% (active)
19,O=C(Nc1nnc(SCc2ccccc2Cl)s1)c1cccc([N+](=O)[O-])c1,57.6% (active)
20,Cc1ccc(NC(=O)CC2S/C(=N/N=C3\CCCc4ccccc43)NC2=O)cc1 (stereo unspecified),60% (active)
21,O=C(O)C(c1ccccc1)N1C(=O)/C(=C\c2ccc(-c3cccc(Cl)c3)o2)SC1=S (stereo unspecified),45%
22,Cc1cccc(C)c1N1CCN(S(=O)(=O)N2CCCCC2)CC1,54.3% (active)
23,O=c1c2sccc2nc(SCc2cc(=O)n3ccccc3n2)n1-c1ccc(Br)cc1,51.5% (active)
24,O=C(CSc1nc(-c2ccccc2)cs1)Nc1cccc([N+](=O)[O-])c1,16.5%

row,Compound,inhibition
1,CCOC(=O)C(C)Sc1nc2ccccc2c(=O)n1CC1CCCCC1 (stereo unspecified),44.5%
2,O=C1Nc2cc(Cl)c(Cl)cc2N(O)N1c1cc(Cl)cc(Cl)c1,39.8%
3,O=C1N=C(N2CCc3ccccc3C2)S/C1=C\c1ccc(O)cc1,23.3%
4,CCCc1[nH]nc2c1C(c1ccc(OC(=O)c3ccco3)cc1)C(C#N)=C(N)O2 (stereo unspecified),67.4% (active)
5,OC(CNCc1ccc(Cl)c(Cl)c1)c1ccccc1 (stereo unspecified),38.9%
6,CC(=O)Nc1ccc(C(=O)Nc2nc(-c3cc(C)n(Cc4ccccc4)c3C)cs2)cc1,38.2%
7,COC(=O)c1c(NC(=O)C2CC(C)=C(C)CC2C(=O)O)sc2c1CCCCC2 (stereo unspecified),68% (active)
8,Cc1c(Cl)cccc1NC(=S)NCc1ccc2c(c1)OCO2,62.1% (active)
9,FC(F)(F)Oc1ccc(NC(=S)NCc2ccccc2)cc1,47.2%
10,Cc1ccc(CSc2nc(-c3ccccc3)c(C#N)c(=O)[nH]2)cc1,32.1%
11,O=C(O)CCn1cc(/C=C/C(=O)c2ccc(Cl)cc2)c(-c2cccc(Br)c2)n1,43.2%
12,CCOc1ccc2c(c1)C(c1ccc(C)cc1)=NNC(c1ccc(C)cc1)=N2,74.7% (active)
13,Cc1ccc(-n2c(SCC(=O)N/N=C/C=C/c3ccccc3[N+](=O)[O-])nc3ccccc3c2=O)cc1,40.7%
14,Cc1ccc(N=C2NC(=O)/C(=C/C=C/c3ccco3)S2)cc1C,36.4%
15,Cc1ncc(CC(=O)n2cc(C(=O)c3cc(Cl)ccc3O)cn2)s1,84.3% (active)
16,O=C(C(=O)N1CCc2ccccc2C1)c1c[nH]c2ccccc12,71% (active)
17,c1ccc(C2=Nc3cccc4cccc(c34)N2)cc1,58.5% (active)
18,Cc1nn(-c2ccccc2)c(C)c1/C=N/NC(=O)CSc1nc2ccccc2c(=O)n1-c1ccccc1,31.8%
19,COc1ccc(Br)cc1C(=O)NC(=S)Nc1cc(-c2nc3ccccc3[nH]2)ccc1C,74.1% (active)
20,CC(C)c1nc(SCC(=O)Nc2cccc(C(=O)O)c2)c2c3c(sc2n1)CCCC3,70.6% (active)
21,COC(=O)N/N=C/c1cn(CCCOc2ccc(C)cc2)c2ccccc12,43%
22,CCN1CCN(c2c(Cl)cccc2NC(=O)c2ccc(Br)o2)CC1,61.6% (active)
23,Cc1c(NC(=S)NCc2ccc(F)cc2)cccc1[N+](=O)[O-],70.7% (active)
24,CCCC1=Nc2cc(C(=O)NCc3ccco3)ccc2Sc2ccccc21,46.3%

row,Compound,inhibition
1,S=C(NCCc1ccccc1)NCc1ccccc1Cl,54.4% (active)
2,COc1cccc(Cn2cc(/C=N/NC(=O)c3cc(O)cc(O)c3)c3ccccc32)c1,76.6% (active)
3,O=C1c2ccccc2C(=O)N1Cc1cc(-c2ccccc2Cl)no1,64.2% (active)
4,Cc1ccc(C2=Nc3c(ccc4ccccc34)C(c3ccncc3)=NN2)cc1,68.7% (active)
5,CN(Cc1c(F)cccc1Cl)S(=O)(=O)c1cccs1,58.8% (active)
6,CC1=C/C(=N\S(=O)(=O)c2ccccc2)C(C(C)C)=CC1=O,84.4% (active)
7,Cc1ccc(-c2cc(C(=O)N3CCc4ccccc4C3)no2)cc1,43.8%
8,Cc1cccc(C)c1-n1c(C)cc(/C=C2\C(=O)NN(c3ccccc3)C2=O)c1C,63.7% (active)
9,Cc1ccc(S(=O)(=O)N(CC(=O)Nc2cccc([N+](=O)[O-])c2)Cc2ccc(Cl)cc2)cc1,80.7% (active)
10,COC(=O)c1c(NC(=O)COC(=O)[C@@H](NS(=O)(=O)c2ccccc2)C(C)C)sc2c1CCC2,81.7% (active)
11,CC1CCN(C(=O)c2ccc(CSc3ccc(Cl)cc3)cc2)CC1,58.1% (active)
12,Cc1c(Cl)c([N+](=O)[O-])nn1Cc1ccc(C(=O)N/N=C\c2cc(Cl)ccc2O)o1,72.6% (active)
13,CC1(OC(=O)C2CCCC2)C(=O)C=C2C=C(c3ccc(C#N)cc3)OC=C2C1=O (stereo unspecified),66.5% (active)
14,Cc1cccc(C)c1N1C(=O)CN(Cc2ccccc2)C1=S,90.3% (active)
15,CC(C)(C)c1ccc(OC2=CS(=O)(=O)c3ccccc32)cc1,55.9% (active)
16,NC(=O)Cc1ccc2sc(-c3ccccc3)nc2c1,79.7% (active)
17,CCc1nc(N2CCN(C(C)=O)CC2)c2c3c(sc2n1)CCCC3,52.4% (active)
18,O=C(COC(=O)c1cc2c(s1)CCCC2)NCc1ccccc1Cl,59.3% (active)
19,O=C(N/N=C/c1coc2ccccc2c1=O)c1cc2ccccc2o1,55.8% (active)
20,CCOC(=O)N/N=C/c1cn(Cc2ccccc2Cl)c2ccccc12,48.2%
21,COc1ccc(C)cc1S(=O)(=O)N(CC(=O)Nc1cccc([N+](=O)[O-])c1)c1ccc(C)cc1,86.6% (active)
22,CCCOc1ccc2c3c(c(=O)oc2c1OCCC)CCC3,40.9%
23,COc1cccc(/C=N/Nc2ccc(S(=O)(=O)Nc3ccccc3C(=O)O)cc2[N+](=O)[O-])c1O,56.1% (active)
24,CCc1ccc2c(c1)C(c1ccc([N+](=O)[O-])cc1)=NNC(c1ccccc1)=N2,24.1%

row,Compound,inhibition
1,CCCc1nc2c(c(=O)c3ccccc3n2C)c(=O)n1C1CCCCCC1,-14.6%
2,CCOc1ccc(-n2c(SC(C)C(=O)OC)nc3c(c2=O)SCC3)cc1 (stereo unspecified),56.4% (active)
3,O=C1C(=O)N(CC2COc3ccccc3O2)c2ccccc21 (stereo unspecified),78.5% (active)
4,Cc1ccc(Nc2ccc(C(N)=O)cc2[N+](=O)[O-])cc1,59.4% (active)
5,CCOC(=O)c1c(-c2ccccc2)oc2cc(Br)c(O)c(C=O)c12,40.9%
6,O=C(NCc1ccccc1)[C@H]1C[C@@H]1[C@H](NP(=O)(c1ccccc1)c1ccccc1)c1ccccc1,79% (active)
7,Cc1ccc(Oc2cc(NC(=O)CCCn3nc(C)c([N+](=O)[O-])c3C)cc([N+](=O)[O-])c2)cc1,63% (active)
8,Cc1cccc(NC(=S)Nc2ccc(Cl)c(Cl)c2)c1,60.1% (active)
9,NC(=O)c1sc2nc3c(c(-c4ccccc4)c2c1N)CCC3,46.6%
10,Fc1ccc2[nH]c3c(N4CCN(Cc5ccc6c(c5)OCO6)CC4)ncnc3c2c1,48.4%
11,O=C(N[C@@H](Cc1c[nH]c2ccccc12)C(=O)O)OCC1c2ccccc2-c2ccccc21,72.1% (active)
12,COc1ccc(/C=C2/SC(=O)N(CCCCCC(=O)Nc3ccccc3C(=O)O)C2=S)cc1,24.3%
13,O=C(/C=C/c1ccc(Cl)cc1)N1CCN(c2ccccc2[N+](=O)[O-])CC1,53% (active)
14,O=C(Nc1cccc(F)c1)NC1CCCc2ccccc21 (stereo unspecified),71.2% (active)
15,Cc1c(Cl)cccc1NC(=O)Nc1ccc(C(=O)N2CCCC2)cc1,56.6% (active)
16,NC(=O)Cc1ccc2c(c1)[nH]c1ccccc12,51% (active)
17,COc1ccc2c(c1)CCc1c(C(=O)N3CCc4ccccc4C3)noc1-2,47.9%
18,Cc1nc2ccccc2c(-c2ccccc2)c1C(=O)c1ccccc1,81.3% (active)
19,Cc1cccc(NC(=S)NCCc2ccc(Cl)cc2)c1C,57.9% (active)
20,Cc1ccc(CNC(=O)c2ccccc2CCc2ccccc2)cc1,45.9%
21,CN(C)Cc1ccc(F)cc1Sc1cc(Cl)ccc1Cl,42.7%
22,Cc1cccc(C2c3[nH]c4ccccc4c3CCN2C(=O)c2cc(-c3cccn3C)n[nH]2)n1 (stereo unspecified),75.6% (active)
23,COc1ccc(/C=C2\CCc3ccccc3C2=O)c(OC)c1OC,23.1%
24,O=C(COC(=O)/C(=C/c1cccs1)c1cccs1)NCc1ccccc1Cl,68.2% (active)
